Hit rate of the full screen: of about 330,000 compounds, about 40 (0.01%) were called active. Calls follow the shape of the dose curve; as a rule, active = well fitted inhibition curve with a large enough effect; inconclusive = small, poorly fitted or top-dose-only effect, or effect the other way; inactive = flat fitted curve, though single readings scatter. The sample as a whole holds a higher share of actives than the screen did.
Biological target: Ubiquitin carboxyl-terminal hydrolase 2 (Homo sapiens) (UniProt O75604)
Test: qHTS Assay for Inhibitors of Ubiquitin-specific Protease USP2a Using CHOP2 as the Reporter
Settings: USP2 core, Ub-CHOP2 coupled fluorogenic reporter, 485/531; series mostly up to 38.3 µM
Method in brief: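 Cell-free coupled assay: 10nM USP2 core preincubated 30min RT with compound in Tris-HCl pH 8.0/CaCl2/CHAPS buffer, then 25nM Ub-CHOP2 and 25nM reporter substrate; fluorescence (Ex 485/Em 531) read after 60min RT, normalized to NEM inhibition, concentration-response curves fitted.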
Potency is read from the fitted curve at half-maximal effect.

Sequence of Ubiquitin carboxyl-terminal hydrolase 2 (Homo sapiens) (O75604 whole entry, looked up): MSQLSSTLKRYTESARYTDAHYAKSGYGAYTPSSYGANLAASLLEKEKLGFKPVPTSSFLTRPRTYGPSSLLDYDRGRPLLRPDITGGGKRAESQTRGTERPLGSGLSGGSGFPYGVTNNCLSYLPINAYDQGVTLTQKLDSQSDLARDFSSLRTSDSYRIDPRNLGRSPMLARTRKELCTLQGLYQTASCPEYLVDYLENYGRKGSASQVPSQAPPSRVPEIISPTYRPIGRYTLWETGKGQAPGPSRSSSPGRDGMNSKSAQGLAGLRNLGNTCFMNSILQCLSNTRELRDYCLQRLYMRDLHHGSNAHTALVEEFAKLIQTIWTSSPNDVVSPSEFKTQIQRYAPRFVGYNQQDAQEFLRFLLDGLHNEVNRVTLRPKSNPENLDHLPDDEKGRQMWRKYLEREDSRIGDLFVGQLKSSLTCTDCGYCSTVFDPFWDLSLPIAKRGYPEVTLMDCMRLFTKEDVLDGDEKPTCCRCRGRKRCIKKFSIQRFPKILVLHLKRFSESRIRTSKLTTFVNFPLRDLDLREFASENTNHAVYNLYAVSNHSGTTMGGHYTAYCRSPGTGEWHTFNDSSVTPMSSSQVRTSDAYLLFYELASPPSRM

Activity change, negative = inhibition, inactive:
Cn1c(=O)c2cc(S(=O)(=O)NCCC(=O)Nc3ccc(F)cc3F)ccc2n(C)c1=O, CC(C)Cc1nn2c(=O)cc(O)nc2s1, Cc1cccc(NC(=O)N(Cc2cc3cc(C)cc(C)c3[nH]c2=O)CC2COCCO2)c1 (stereo not drawn), O=C1C2C3C=CC(C3)C2C(=O)N1c1ccc(S(=O)(=O)Nc2nccs2)cc1 (stereo not drawn), COc1cc(OC)cc(C(=O)N[C@H](C(=O)OCC(=O)NC(C)c2ccccc2)C(C)C)c1 (stereo partly drawn), COc1ccccc1/C=C/C(=O)OCC(=O)NC1CCCCCC1, CCOC(=O)c1cc(-c2ccc(Cl)s2)nc2c1c(C)nn2C, CS(=O)(=O)c1ccc(-c2nnn(CC(=O)Nc3ccc4c(c3)OCCO4)n2)cc1, CC(C)(CNC(=O)c1cc(=O)[nH]c2ccccc12)N1CCOCC1, CC(=O)c1c(OCC(=O)N(C)C2CCCCC2)ccc2c(C)cc(=O)oc12, CC(C)OC(=O)C(C#N)c1nc2ccccc2nc1N1CCN(Cc2ccc3c(c2)OCO3)CC1 (stereo not drawn), COc1ccc2c(c1OC)C(=O)c1ccccc1C2=O, CN(C(=O)CCn1c(=S)oc2ccccc21)C1CCCCC1, CCOc1ccc(NC(=O)CCNC(=O)c2ccc(Br)cc2)cc1, COc1ccc(NC(=O)CN2C(=O)C(c3ccccc3)=NC23CCCCCC3)cc1OC, CCN(CC)C(=O)CSc1nnc(-c2ccc(S(=O)(=O)NCc3ccccc3Cl)cc2)o1, COc1cccc(CC2(CO)CCN(Cc3cnc(-c4cccc(C)c4)nc3)CC2)c1, CCn1c(SC(C)C(=O)Nc2ccc(N3CCOCC3)cc2)nnc1-c1ccco1 (stereo not drawn), Cc1ccc(CN2CCN(Cc3ccccc3-c3ccco3)CC2CCO)o1 (stereo not drawn), CCNC(=O)c1sccc1-n1cccc1, Cc1c([N+](=O)[O-])c(N)nn1C, COc1cc(N/C=C2\CC(=O)NC(C)=C2C#N)cc(OC)c1OC, O=C(Nc1cccc(Cl)c1)c1cncn1-c1ccc(F)cc1, Cc1cc(NC(=O)CN2CCCCC2C)nc2c1c(=O)oc1ccccc12 (stereo not drawn), COc1ccc(C2COC(=O)C2=N)c(NC(=O)c2ccccc2)c1 (stereo not drawn), O=c1[nH]c(=S)[nH]c2[nH]c(=S)[nH]c12, COc1ccc(C(=O)NCC2CCCCC2)cc1S(=O)(=O)N1CCCC1, CC(C)[C@@H]1NC(=O)c2cc([N+](=O)[O-])cc(I)c2NCCC[C@@H](C(=O)NC(CC(=O)O)C(N)=O)NC(=O)[C@H](CO)NC1=O (stereo partly drawn), CN1C2CCC1/C(=C\c1ccccc1Cl)C(=O)/C2=C\c1ccccc1Cl, Cc1c(-c2nn(C)c(=O)c3ccccc23)oc2ccc(F)cc2c1=O, CC(C)C1N=C2c3ccccc3N=C(SCC(=O)c3ccc(O)c(O)c3)N2C1=O (stereo not drawn), N#CCC(=O)Nc1ccc(C(=O)OCC(=O)Nc2sc3c(c2C#N)CCCC3)cc1, CC1CCc2c(nc3ncnn3c2Nc2ccc(OC(F)(F)F)cc2)C1 (stereo not drawn), CCCCOC(=O)c1ccc(NC(c2ccc(C)cc2)P(=O)(OC)OC)cc1 (stereo not drawn), COc1ccc(Nc2ncc(C(=O)N3CCN(c4ccccc4OC)CC3)c3ccccc23)cc1, CCCOc1ccc(CN(CCO)CCO)cc1C(=O)OC, COCc1ccc(C(=O)NC2CC(C)(C)Cc3c2cnn3-c2ccc(C)cc2)o1 (stereo not drawn), COc1ccc(Cl)cc1N(CC(=O)N1CCCCC1)S(C)(=O)=O, Cc1ccc(NC2=C(Cl)C(=O)OC2OC(=O)c2ccccc2C)cc1 (stereo not drawn), Cc1c(C)c(C)c(S(=O)(=O)NCCc2ccccn2)c(C)c1C, Cc1ccc(NS(=O)(=O)c2ccc3c(c2)CC(=O)N3)cc1Cl, COc1cc2c(C(=O)N3CCN(C)CC3)c(CSc3ccccc3)n(C)c2cc1Br, C#CCOCCOCCOCCNc1nc(N2CCN(C(=O)CCCCCCCCCCNC(=O)[C@H](CCCCN)n3cc(C)nn3)CC2)nc(N2CCN(C(=O)CCCCCCCCCCNC(=O)[C@H](CO)n3cc(CCCSC)nn3)CC2)n1, Cc1ccc(NC(=O)N2CCC(O)(c3cccnc3)CC2)cc1, COc1cccc(-c2nnc(NC(=O)c3ccc(S(=O)(=O)N(CC(C)C)CC(C)C)cc3)o2)c1, NS(=O)(=O)c1ccc(NC(=S)NC(=O)c2cccnc2)cc1, O=C(COC(=O)c1cccc(Cl)c1)NC1CCCCCCC1, CCCCN(Cc1ccccc1)C(=O)C1CCN(Cc2sccc2C)CC1, COc1cc(C)c(S(=O)(=O)N2CCOCC2)c(C)c1C, COc1ccc(OC)c(-n2cc3c(=O)n(C)c(=O)n(C)c3c2)c1, C=CC(COCc1ccccc1)N(Cc1ccccc1)S(=O)(=O)c1ccccc1Br (stereo not drawn), COc1ccc(NC(=O)CN(C)C(=O)c2cccc(S(=O)(=O)N3CCN(c4ccccc4)CC3)c2)cc1, Cc1ccc(-n2nc(C)c(C(=O)O)c2-n2cccc2)cc1, O=C(O)c1cc2c(cc1NC(=O)c1c(F)cccc1Cl)OCCCO2, Cc1nc(NC2=NC(C(=O)Nc3ccc(Cl)cc3)CC(=O)N2)nc2ccccc12 (stereo not drawn), CCn1cc(C(=O)NCc2ccc(OC)cc2OC)c(=O)c2ccc(C)nc21, Cc1cc(-c2n[nH]c(=S)n2/N=C/C(Br)=C/c2ccccc2)n[nH]1, O=S(=O)(NC1CCN(S(=O)(=O)c2ccc3c(c2)OCCO3)CC1)c1c(F)cccc1F, CC1(C)CC(=O)c2cc(OCC(=O)NCC3CCCO3)ccc2O1 (stereo not drawn), CCCCN=C(N)/C(C(=O)OCC)=C(\O)c1ccc(OC)cc1, Fc1ccccc1CNC(=S)Nc1ccc(Cl)cc1, CCC(C)N1CC(=O)N2Cc3[nH]c4ccccc4c3C[C@H]2C1=O (stereo partly drawn), Cc1sc(NC(=O)C2C3CCC(O3)C2C(=O)O)c(C(=O)OC(C)C)c1-c1ccc(Cl)cc1 (stereo not drawn), CCOC(=O)c1c(CNCc2ccccc2F)c2sc(C)cc2n1C, O=C(Cc1csc(Nc2nc(=S)[nH]c3ccccc23)n1)NCCCN1CCN(c2cccc(Cl)c2)CC1, O=[N+]([O-])c1cc([N+](=O)[O-])c2cccnc2c1O, Cc1nc(SC(C)C)[nH]c(=O)c1Cc1ccccc1, CC(=O)c1ccc(NC(=O)C2CCCN2S(=O)(=O)c2cccs2)cc1 (stereo not drawn), Cc1cc(NS(=O)(=O)c2ccc(NC(=O)c3cccnc3)cc2)nc(C)n1, CCOc1ccc(NS(=O)(=O)c2ccc(C(=O)NC3CCN(Cc4ccccc4)CC3)cc2)cc1, O=C(CCS(=O)(=O)c1ccccc1Cl)Nc1ccc(S(=O)(=O)Nc2ncccn2)cc1, COc1ccc(C(CC(=O)Nc2ccc(C)cc2)NC(=O)C(F)(F)F)cc1 (stereo not drawn), Cc1cccc(OCC(O)CN2CCN(CCN3C(=O)c4cccc5cccc(c45)C3=O)CC2)c1C (stereo not drawn), C[C@@]12C(=O)N(c3cccc(Br)c3)C(=O)N1[C@H](c1ccc(Cl)cc1)[C@@H]1C(=O)N(C3CCCCC3)C(=O)[C@@H]12, CN(CCO)c1ccc(/C=N/Nc2nncc3ccccc23)cc1, CCN(CC)C(=O)CSC(Nc1cccc(F)c1)=C(C#N)C#N

Potency, active:
C#CCOCCOCCOCCNc1nc(N2CCN(C(=O)CCCCCCCCCCNC(=O)[C@H]([C@@H](C)CC)n3cc(CCCCN=C(N)N)nn3)CC2)nc(N2CCN(C(=O)CCCCCCCCCCNC(=O)[C@H](CO)n3cc(CCCSC)nn3)CC2)n1 6.31 µM, CCOc1ccc(NC(=O)c2ccc(NC(=O)COC(=O)c3ccc(NC(=O)CC#N)cc3)cc2)cc1 7.94 µM

Source: PubChem BioAssay AID463254 (National Center for Advancing Translational Sciences (NCATS), 2010)
